# ± gives the standard deviation.
# T1: HaloTag-ATRX ADD domain (163-292)
# T1 chain: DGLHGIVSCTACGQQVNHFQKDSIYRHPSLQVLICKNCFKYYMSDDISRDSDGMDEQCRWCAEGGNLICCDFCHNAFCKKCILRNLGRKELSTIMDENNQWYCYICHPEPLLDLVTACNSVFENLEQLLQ
# Assays:
# Test in all cases: peptide microarray binding signal (635 nm), min-max normalized on array (fraction of array maximum); higher = stronger binding
# [1] = target: T1, HaloTag-ATRX ADD domain (163-292)
# Outline: (§1)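 Within each library, mean intensities of triplicate spots were min-max scaled to give the binding signal. The spots were histone 13-mer peptide–cellulose conjugates on nitrocellulose with a Cy3 tracer, blocked overnight at 4°C. They were then probed for 1 h at 4°C using biotin-labelled HaloTag reader fusions (10 nM to 1 μM) with streptavidin-Alexa Fluor 647 or rabbit histone antibodies (1:10,000 to 1:2,000) with anti-rabbit Alexa 647, and scanned at 635 nm for signal and 532 nm for misprints on an Axon GenePix 4000B.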
# [2] = target: HaloTag-ING2 PHD (mouse Ing2 200-280)
# Outline: as §1
# [3] = target: anti-H3K4me3 antibody ab8580
# Outline: as §1
# [4] = target: anti-H3K9me3 antibody ab8898
# Outline: as §1
# [5] = peptide region: Unmod H1 variant, binder concentration: 500 nM
# [6] = peptide region: Unmod H1 variant, binder concentration: 100 nM
# [7] = peptide region: Unmod H1 variant, binder concentration: 1:2,000 dilution
# [8] = peptide region: Unmod H1 variant, binder concentration: 50 nM
# [9] = peptide region: Unmod H1 variant, binder concentration: 10 nM
# [10] = peptide region: Unmod H1 variant, binder concentration: 1:10,000 dilution
# [11] = peptide region: Unmod H2A variant, binder concentration: 1:2,000 dilution
# [12] = peptide region: Unmod H2A variant, binder concentration: 1:10,000 dilution
binder,measurement,setting,value
KAKSSAKRAGKKK [Unmod H1 variant K A K S S A K R A G K K K],peptide microarray binding signal,[1]; [5],0.016 ± 0.0011
same,peptide microarray binding signal,[2]; [6],0.00369 ± 5.6e-05
same,peptide microarray binding signal,[3]; [7],0.00034 ± 6.1e-06
same,peptide microarray binding signal,[4]; [7],0.000227
KAAAASKKKPAGP [Unmod H1 variant K A A A A S K K K P A G P],peptide microarray binding signal,[1]; [5],0.0113 ± 0.0013
same,peptide microarray binding signal,[2]; [6],0.003402 ± 3e-05
same,peptide microarray binding signal,[3]; [7],0.000321 ± 3.3e-06
same,peptide microarray binding signal,[4]; [7],0.000181 ± 3.4e-06
AAGAKKAKSPKKA [Unmod H1 variant A A G A K K A K S P K K A],peptide microarray binding signal,[1]; [8],0.0119 ± 0.00059
same,peptide microarray binding signal,[1]; [5],0.01348 ± 5.3e-05
same,peptide microarray binding signal,[2]; [9],0.003342 ± 1.8e-05
same,peptide microarray binding signal,[2]; [6],0.00999 ± 0.0011
same,peptide microarray binding signal,[3]; [7],0.00068 ± 1.9e-05
same,peptide microarray binding signal,[3]; [10],0.00143 ± 2.4e-05
same,peptide microarray binding signal,[4]; [7],0.0004379 ± 4.2e-06
same,peptide microarray binding signal,[4]; [10],0.00115
TPKKSAKKTPKKA [Unmod H1 variant T P K K S A K K T P K K A],peptide microarray binding signal,[1]; [8],0.0108 ± 0.0035
same,peptide microarray binding signal,[1]; [5],0.0104 ± 0.0011
same,peptide microarray binding signal,[2]; [9],0.00322 ± 4.7e-05
same,peptide microarray binding signal,[2]; [6],0.0121 ± 0.0049
same,peptide microarray binding signal,[3]; [7],0.000812 ± 4.4e-05
same,peptide microarray binding signal,[3]; [10],0.00137 ± 4.9e-05
same,peptide microarray binding signal,[4]; [7],0.000287 ± 1.1e-05
same,peptide microarray binding signal,[4]; [10],0.000865 ± 9e-06
KPKKATGAATPKK [Unmod H1 variant K P K K A T G A A T P K K],peptide microarray binding signal,[1]; [8],0.00674 ± 0.0014
same,peptide microarray binding signal,[1]; [5],0.00957 ± 0.00063
same,peptide microarray binding signal,[2]; [9],0.003939 ± 2.1e-05
same,peptide microarray binding signal,[2]; [6],0.00893 ± 0.00084
same,peptide microarray binding signal,[3]; [7],0.000925 ± 2.1e-05
same,peptide microarray binding signal,[3]; [10],0.00171 ± 5.9e-05
same,peptide microarray binding signal,[4]; [7],0.000408 ± 1.2e-05
same,peptide microarray binding signal,[4]; [10],0.00121 ± 2.4e-05
ASGSFKLNKKAAS [Unmod H1 variant A S G S F K L N K K A A S],peptide microarray binding signal,[1]; [8],0.0207 ± 0.0013
same,peptide microarray binding signal,[1]; [5],0.00791 ± 0.00049
same,peptide microarray binding signal,[2]; [9],0.00233 ± 5.8e-05
same,peptide microarray binding signal,[2]; [6],0.00425 ± 7.2e-05
same,peptide microarray binding signal,[3]; [7],0.00132 ± 0.0003
same,peptide microarray binding signal,[3]; [10],0.000913 ± 1.6e-05
same,peptide microarray binding signal,[4]; [7],0.000257 ± 2.7e-06
same,peptide microarray binding signal,[4]; [10],0.00075 ± 1.6e-05
KPKTAKPKAAKPK [Unmod H1 variant K P K T A K P K A A K P K],peptide microarray binding signal,[1]; [8],0.0113 ± 0.0004
same,peptide microarray binding signal,[1]; [5],0.00857 ± 0.00027
same,peptide microarray binding signal,[2]; [9],0.00292 ± 8.4e-05
same,peptide microarray binding signal,[2]; [6],0.00914 ± 0.00042
same,peptide microarray binding signal,[3]; [7],0.000736
same,peptide microarray binding signal,[3]; [10],0.00143 ± 2.4e-05
same,peptide microarray binding signal,[4]; [7],0.000529 ± 1.8e-05
same,peptide microarray binding signal,[4]; [10],0.0011 ± 1.1e-05
PKKAKKPAAAAGA [Unmod H1 variant P K K A K K P A A A A G A],peptide microarray binding signal,[1]; [8],0.0116 ± 7.8e-05
same,peptide microarray binding signal,[1]; [5],0.00771 ± 0.00013
same,peptide microarray binding signal,[2]; [9],0.00322 ± 4.7e-05
same,peptide microarray binding signal,[2]; [6],0.00652 ± 0.00013
same,peptide microarray binding signal,[3]; [7],0.000736 ± 1.2e-05
same,peptide microarray binding signal,[3]; [10],0.001541 ± 1.5e-05
same,peptide microarray binding signal,[4]; [7],0.000483 ± 9.2e-06
same,peptide microarray binding signal,[4]; [10],0.00098
TLVQTKGTGASGS [Unmod H1 variant T L V Q T K G T G A S G S],peptide microarray binding signal,[1]; [8],0.0308 ± 0.012
same,peptide microarray binding signal,[1]; [5],0.0171 ± 0.0029
same,peptide microarray binding signal,[2]; [9],0.00734 ± 0.00017
same,peptide microarray binding signal,[2]; [6],0.0165 ± 0.00046
same,peptide microarray binding signal,[3]; [7],0.00255 ± 9.7e-05
same,peptide microarray binding signal,[3]; [10],0.00388 ± 0.00013
same,peptide microarray binding signal,[4]; [7],0.0019 ± 0.00012
same,peptide microarray binding signal,[4]; [10],0.00231 ± 7.5e-05
SGRGKQGGKARAK [Unmod H2A variant S G R G K Q G G K A R A K],peptide microarray binding signal,"[1]; peptide region: Unmod H2A variant, binder concentration: 50 nM",0.0203 ± 0.0024
same,peptide microarray binding signal,"[1]; peptide region: Unmod H2A variant, binder concentration: 500 nM",0.0194 ± 0.0069
same,peptide microarray binding signal,"[2]; peptide region: Unmod H2A variant, binder concentration: 10 nM",0.0104 ± 0.00068
same,peptide microarray binding signal,"[2]; peptide region: Unmod H2A variant, binder concentration: 100 nM",0.0167 ± 0.00073
same,peptide microarray binding signal,[3]; [11],0.000151 ± 1.7e-06
same,peptide microarray binding signal,[3]; [12],0.00337 ± 0.0001
same,peptide microarray binding signal,[4]; [11],0.00112 ± 1.7e-05
same,peptide microarray binding signal,[4]; [12],0.00133
